Experiment [1] deals with Paired box protein Pax-6 (Homo sapiens) (UniProt P26367). The experiment is described as follows: ATG_Pax6_CIS: Attagene CIS-FACTORIAL HepG2 Assay for human Paired Box 6 (PAX6) (AID 2282956). The conditions noted are these: HepG2 CIS-FACTORIAL PAX6 reporter transcription, RNA readout; actives raise or lower the signal. Summed up:
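HepG2 cells transiently transfected with cis-promoter-driven multiplexed reporter units sensing endogenous transcription factor activity; 24 h chemical exposure. Reporter mRNA quantified by RT-PCR, 6-FAM labelling, HpaI digestion and capillary electrophoresis; bidirectional fit versus DMSO baseline.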

Experiment [2] is described as follows: ATG_PXRE_CIS: Attagene CIS-FACTORIAL HepG2 Assay for human Pregnane X Receptor Element (PXRE) (AID 2282957). The settings on record: HepG2 Attagene CIS-FACTORIAL PXRE reporter, mRNA; actives raise or lower the signal. Summed up:
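Transfect HepG2 with MRTUs (cis promoter elements); dose chemical, incubate 24 h; isolate RNA, RT with oligo(dT), PCR, 6-FAM label, HpaI cut, CE. Gain/loss fit vs DMSO.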

Experiment [3] is described as follows: ATG_PPRE_CIS: Attagene CIS-FACTORIAL HepG2 Assay for human Peroxisome Proliferator-activated Response Element (PPRE) (AID 2282958). The settings on record: HepG2 PPRE cis-element reporter, Attagene transcription factor profiling; actives raise or lower the signal. Summed up:
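In this cell-based multiplex, a PPRE cis element drives a reporter sequence in transiently transfected HepG2 cells. Following 24 h treatment, labeled cDNA amplicons are sized and quantified by capillary electrophoresis, with DMSO defining baseline.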

Experiment [4] in a line: ATG_RORE_CIS: Attagene CIS-FACTORIAL HepG2 Assay for human RAR-related Orphan Receptor Element (RORE) (AID 2282959). The settings on record: HepG2 Attagene cis-factorial RORE reporter, mRNA; actives raise or lower the signal. Summed up:
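Endogenous factor activity at a cis response element is read as reporter transcript levels in HepG2 cells, 24 h post-dose. Transcripts are quantified by RT-PCR with capillary electrophoresis, and data fitted in both directions against DMSO.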

The target in experiment [5] is Transcription factor Sp1 (Homo sapiens) (UniProt P08047). The experiment is described as follows: ATG_Sp1_CIS: Attagene CIS-FACTORIAL HepG2 Assay for human Specificity Protein 1 (Sp1) (AID 2282961). The conditions noted are these: HepG2 Sp1 cis-reporter transcription, actives raise or lower the signal. Summed up: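 Cells: HepG2, transiently transfected with cis-regulated multiplexed reporters. Exposure: 24 h. Detection: reporter transcripts amplified, fluorescently labeled, restriction-digested and sized by capillary electrophoresis. Analysis: bidirectional fit relative to DMSO.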

Experiment [6] is described as follows: ATG_SREBP_CIS: Attagene CIS-FACTORIAL HepG2 Assay for human Sterol Regulatory Element Binding (SREBP) (AID 2282962). The settings on record: HepG2 Attagene cis-factorial SREBP reporter, mRNA; actives raise or lower the signal. Summed up: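 HepG2 cells transiently transfected with multiplexed cis-promoter reporter units sensing endogenous transcription factors; reporter mRNA measured 24 h after dosing by RT-PCR, 6-FAM labeling, HpaI digestion and capillary electrophoresis. Bidirectional fit versus DMSO.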

Experiment [7] has as its target Signal transducer and activator of transcription 3 (Homo sapiens) (UniProt P40763). As to the kind of experiment: ATG_STAT3_CIS: Attagene CIS-FACTORIAL HepG2 Assay for human Signal Transducer and Activator of Transcription 3 (STAT3) (AID 2282963). The conditions noted are these: HepG2, Attagene cis-factorial STAT3 reporter transcription; actives raise or lower the signal. Summed up:
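After a 24 h compound incubation, total RNA from MRTU-transfected HepG2 cells was converted to cDNA and reporter sequences PCR-amplified, labelled and profiled by capillary electrophoresis. Gain and loss of signal were referenced to DMSO.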

The nature of experiment [8]: ATG_TA_CIS: Attagene CIS-FACTORIAL HepG2 Assay for human TA Basal Promoter (AID 2282964). The settings on record: HepG2 Attagene CIS-factorial TA basal promoter reporter; actives raise or lower the signal. Summed up:
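Steps: transfect HepG2 with MRTUs; dose 24 h; isolate RNA, DNase-treat, reverse-transcribe; PCR and FAM-label reporter cDNA; digest with HpaI 2h at 37 C; run capillary electrophoresis. Activity fitted both directions against DMSO.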

Experiment [9] can be described thus: ATG_TCF_b_cat_CIS: Attagene CIS-FACTORIAL HepG2 Assay for human T-Cell-Factor with beta-catenin (TCF/b-cat) (AID 2282965). The settings on record: HepG2 TCF/beta-catenin cis-reporter transcription, actives raise or lower the signal. Summed up:
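Measured: reporter mRNA in HepG2 transiently transfected with cis-promoter reporter units, 24 h after chemical addition. Fitting was bidirectional, DMSO as negative control.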

Experiment [10] in a line: ATG_TAL_CIS: Attagene CIS-FACTORIAL HepG2 Assay for human TAL Basal Promoter (AID 2282966).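 Note: background control endpoint measuring basal TAL promoter reporter mRNA not a specific factor.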 The conditions noted are these: HepG2 Attagene cis-factorial TAL promoter reporter; actives raise or lower the signal. Summed up:
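Fluorescence of labelled reporter cDNA fragments, resolved by capillary electrophoresis, gave the readout. Human HepG2 liver cells carried transiently transfected cis-element reporter units and were treated for 24 hours; activity was fitted bidirectionally against DMSO.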

The nature of experiment [11]: ATG_TGFb_CIS: Attagene CIS-FACTORIAL HepG2 Assay for human Transforming Growth Factor (TGF) (AID 2282967). The conditions noted are these: HepG2 Attagene CIS TGFb reporter, mRNA transcription; actives raise or lower the signal. Summed up:
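Cells were dosed for 24 hours, after which total RNA was reverse-transcribed and reporter sequences amplified, labeled and sized by capillary electrophoresis. Activity was fitted in both directions against DMSO.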

Experiment [12] is described as follows: ATG_VDRE_CIS: Attagene CIS-FACTORIAL HepG2 Assay for human Vitamin D Receptor Element (VDRE) (AID 2282968). The conditions noted are these: HepG2 VDRE cis-reporter transcription, actives raise or lower the signal. Summed up: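 In transiently transfected HepG2 liver cells, gain or loss of reporter mRNA after 24 h exposure is scored relative to DMSO, using fluorescence detection by capillary electrophoresis of RT-PCR products.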

The target in experiment [13] is X-box-binding protein 1 (Homo sapiens) (UniProt P17861). The experiment is described as follows: ATG_Xbp1_CIS: Attagene CIS-FACTORIAL HepG2 Assay for human X-box Binding Protein 1 (XBP1) (AID 2282972). The settings on record: HepG2 XBP1 cis-element reporter, Attagene multiplex; actives raise or lower the signal. Summed up:
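HepG2 cells transiently transfected with multiple cis-element reporter units report endogenous TF activity; 24 h exposure, then reporter mRNA measured by RT-PCR, 6-FAM labelling, HpaI digestion and capillary electrophoresis. Bidirectional fitting versus DMSO.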

Experiment [14] can be described thus: ATG_M_19_TRANS: Attagene TRANS-FACTORIAL HepG2 Assay for M19 Transcription Factor (Internal Marker) (AID 2282974; active = hit-call score of the fitted dose curve at least 0.9, where 1 is the maximum). The settings on record: HepG2 Attagene TRANS-FACTORIAL M19 internal marker reporter. Summed up: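 Reporter mRNA induction was measured in transfected HepG2 cells 24 h after dosing. Endpoint fitted upward relative to DMSO and serves as a background control within the multiplexed TRANS panel.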

Experiment [15] can be described thus: ATG_GAL4_TRANS: Attagene TRANS-FACTORIAL HepG2 Assay for GAL4 (Internal Marker) (AID 2282976; active = hit-call score of the fitted dose curve at least 0.9, where 1 is the maximum). The settings on record: HepG2 Attagene TRANS GAL4 internal marker reporter. Summed up:
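First, HepG2 cells were transfected with reporter units under GAL4-UAS control. Next, they were treated with chemical for 24 h. Finally, RNA was reverse-transcribed, PCR-amplified, FAM-labelled and resolved by capillary electrophoresis, with induction scored against DMSO.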

Experiment [16] addresses Glucocorticoid receptor (Homo sapiens) (UniProt P04150). The experiment is described as follows: ATG_GR_TRANS: Attagene TRANS-FACTORIAL HepG2 Assay for human Glucocorticoid Receptor (GR) (AID 2282978; active = hit-call score of the fitted dose curve at least 0.9, where 1 is the maximum;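 note: activators score as hits since higher reporter transcript over DMSO is fitted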). The conditions noted are these: HepG2 Attagene TRANS GR reporter, mRNA transcription. Summed up: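 Reporter transcript levels, detected by fluorescence after RT-PCR and capillary electrophoresis, served as the endpoint. HepG2 cells bearing transfected GAL4-UAS reporters responsive to NR-GAL4 chimeras were incubated with compound 24 h; DMSO defined baseline.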

Experiment [17] concerns the target Nuclear receptor subfamily 1 group I member 3 (Homo sapiens) (UniProt Q14994). As to the kind of experiment: ATG_CAR_TRANS: Attagene TRANS-FACTORIAL HepG2 Assay for human Constitutive Androstane Receptor (CAR) (AID 2282969; active = hit-call score of the fitted dose curve at least 0.9, where 1 is the maximum;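 note: activators raise reporter mRNA above DMSO so AC50 marks induction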). The settings on record: HepG2 Attagene TRANS-FACTORIAL CAR reporter. Summed up:
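Readout is reporter mRNA induction, quantified by fluorescent primer extension and capillary electrophoresis after RT-PCR. Cells were HepG2 transiently carrying chimeric NR-Gal4 constructs with GAL4-UAS reporters, treated for 24 h; activity scored upward from DMSO.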

The results in this text go back to PubChem BioAssay (EPA / NIEHS).

SMILES strings stand for the structures. Inconclusive results are not listed. Activity calls are given as the source filed them. Rule for the calls, unless noted: active = hit-call score of the fitted dose curve at least 0.9, where 1 is the maximum; inactive = score below 0.9.

What is called AC50 is the concentration giving half of the maximal activity seen.

Paired box protein Pax-6 (Homo sapiens), sequence (P26367 whole entry, looked up): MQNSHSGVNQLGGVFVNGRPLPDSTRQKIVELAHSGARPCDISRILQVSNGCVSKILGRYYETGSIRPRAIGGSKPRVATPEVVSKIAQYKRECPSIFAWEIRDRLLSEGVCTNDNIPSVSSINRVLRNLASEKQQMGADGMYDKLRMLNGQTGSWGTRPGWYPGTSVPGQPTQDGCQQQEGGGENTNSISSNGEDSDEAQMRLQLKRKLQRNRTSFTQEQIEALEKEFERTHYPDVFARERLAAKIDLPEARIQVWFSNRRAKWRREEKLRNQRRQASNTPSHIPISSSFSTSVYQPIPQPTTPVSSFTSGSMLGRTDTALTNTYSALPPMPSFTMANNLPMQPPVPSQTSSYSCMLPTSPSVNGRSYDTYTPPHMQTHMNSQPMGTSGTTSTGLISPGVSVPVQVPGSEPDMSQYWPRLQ
Transcription factor Sp1 (Homo sapiens), sequence (P08047 whole entry, looked up): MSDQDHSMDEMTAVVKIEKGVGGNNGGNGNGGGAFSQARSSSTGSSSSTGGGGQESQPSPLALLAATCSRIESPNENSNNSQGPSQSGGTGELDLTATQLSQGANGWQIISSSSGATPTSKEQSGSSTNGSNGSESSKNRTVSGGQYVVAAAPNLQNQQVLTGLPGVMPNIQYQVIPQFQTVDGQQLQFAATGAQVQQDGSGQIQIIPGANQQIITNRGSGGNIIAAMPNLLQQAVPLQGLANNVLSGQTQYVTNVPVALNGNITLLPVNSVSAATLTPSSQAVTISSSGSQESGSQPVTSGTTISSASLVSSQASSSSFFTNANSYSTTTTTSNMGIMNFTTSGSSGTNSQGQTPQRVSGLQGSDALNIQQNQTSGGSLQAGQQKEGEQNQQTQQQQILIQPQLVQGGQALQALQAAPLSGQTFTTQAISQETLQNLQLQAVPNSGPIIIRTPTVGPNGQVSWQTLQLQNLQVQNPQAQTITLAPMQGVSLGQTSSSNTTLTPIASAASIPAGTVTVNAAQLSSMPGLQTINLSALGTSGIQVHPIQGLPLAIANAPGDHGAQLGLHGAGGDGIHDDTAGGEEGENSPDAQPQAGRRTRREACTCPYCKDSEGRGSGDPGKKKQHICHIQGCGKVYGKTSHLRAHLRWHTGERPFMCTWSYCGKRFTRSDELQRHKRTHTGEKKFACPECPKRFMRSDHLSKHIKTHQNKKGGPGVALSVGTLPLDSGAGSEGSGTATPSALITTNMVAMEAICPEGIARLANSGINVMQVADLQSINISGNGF
Glucocorticoid receptor (Homo sapiens), sequence (P04150 whole entry, looked up, the tested form may be a part): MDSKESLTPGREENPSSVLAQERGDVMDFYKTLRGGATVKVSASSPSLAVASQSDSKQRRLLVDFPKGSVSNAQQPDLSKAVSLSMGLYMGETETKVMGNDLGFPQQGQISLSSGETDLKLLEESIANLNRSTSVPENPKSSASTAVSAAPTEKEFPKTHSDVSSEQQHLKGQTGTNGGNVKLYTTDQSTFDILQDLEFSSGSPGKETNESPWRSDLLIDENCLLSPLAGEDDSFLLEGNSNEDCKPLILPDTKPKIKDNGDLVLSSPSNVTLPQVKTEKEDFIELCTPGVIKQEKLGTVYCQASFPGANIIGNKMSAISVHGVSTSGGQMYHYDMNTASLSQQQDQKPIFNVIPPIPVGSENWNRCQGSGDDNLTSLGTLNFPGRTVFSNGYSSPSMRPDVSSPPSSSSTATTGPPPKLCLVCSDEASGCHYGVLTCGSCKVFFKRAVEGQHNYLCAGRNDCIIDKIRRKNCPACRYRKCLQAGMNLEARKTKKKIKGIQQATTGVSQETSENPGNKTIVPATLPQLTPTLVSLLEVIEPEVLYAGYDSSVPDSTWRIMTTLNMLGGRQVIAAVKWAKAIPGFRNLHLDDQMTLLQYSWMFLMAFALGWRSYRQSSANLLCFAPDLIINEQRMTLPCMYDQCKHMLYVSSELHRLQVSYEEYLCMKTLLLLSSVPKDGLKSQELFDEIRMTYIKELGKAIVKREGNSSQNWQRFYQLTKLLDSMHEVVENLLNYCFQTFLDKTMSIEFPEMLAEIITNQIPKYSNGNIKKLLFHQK
Signal transducer and activator of transcription 3 (Homo sapiens), sequence (P40763 whole entry, looked up): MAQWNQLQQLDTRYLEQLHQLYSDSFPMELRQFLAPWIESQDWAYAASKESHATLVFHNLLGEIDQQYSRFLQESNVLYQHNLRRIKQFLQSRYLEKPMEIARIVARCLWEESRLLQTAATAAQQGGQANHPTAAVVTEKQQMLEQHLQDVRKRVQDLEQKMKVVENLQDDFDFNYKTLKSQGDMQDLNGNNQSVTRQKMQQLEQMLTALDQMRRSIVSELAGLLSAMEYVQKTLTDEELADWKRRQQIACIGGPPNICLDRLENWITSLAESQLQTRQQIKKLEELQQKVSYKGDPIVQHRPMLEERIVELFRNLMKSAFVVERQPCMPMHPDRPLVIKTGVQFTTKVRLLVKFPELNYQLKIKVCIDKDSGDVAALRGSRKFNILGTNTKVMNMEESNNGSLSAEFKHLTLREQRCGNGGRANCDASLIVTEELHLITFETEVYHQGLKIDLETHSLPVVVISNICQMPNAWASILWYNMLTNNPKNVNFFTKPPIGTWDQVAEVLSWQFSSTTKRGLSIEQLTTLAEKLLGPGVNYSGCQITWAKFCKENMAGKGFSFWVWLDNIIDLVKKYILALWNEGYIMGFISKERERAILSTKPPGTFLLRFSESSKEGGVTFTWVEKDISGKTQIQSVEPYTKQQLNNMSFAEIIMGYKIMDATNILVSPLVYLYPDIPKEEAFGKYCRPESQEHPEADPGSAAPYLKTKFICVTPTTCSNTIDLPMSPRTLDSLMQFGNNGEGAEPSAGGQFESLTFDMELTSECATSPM
X-box-binding protein 1 (Homo sapiens), sequence (P17861 whole entry, looked up): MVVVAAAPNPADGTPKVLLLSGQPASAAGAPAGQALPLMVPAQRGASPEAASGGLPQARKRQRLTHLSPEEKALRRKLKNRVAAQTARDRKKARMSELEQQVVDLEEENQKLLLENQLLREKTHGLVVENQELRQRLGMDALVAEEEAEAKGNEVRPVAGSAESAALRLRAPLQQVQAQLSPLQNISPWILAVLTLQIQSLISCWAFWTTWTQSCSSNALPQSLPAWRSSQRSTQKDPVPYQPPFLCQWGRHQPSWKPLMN
Nuclear receptor subfamily 1 group I member 3 (Homo sapiens), sequence (Q14994 whole entry, looked up, the tested form may be a part): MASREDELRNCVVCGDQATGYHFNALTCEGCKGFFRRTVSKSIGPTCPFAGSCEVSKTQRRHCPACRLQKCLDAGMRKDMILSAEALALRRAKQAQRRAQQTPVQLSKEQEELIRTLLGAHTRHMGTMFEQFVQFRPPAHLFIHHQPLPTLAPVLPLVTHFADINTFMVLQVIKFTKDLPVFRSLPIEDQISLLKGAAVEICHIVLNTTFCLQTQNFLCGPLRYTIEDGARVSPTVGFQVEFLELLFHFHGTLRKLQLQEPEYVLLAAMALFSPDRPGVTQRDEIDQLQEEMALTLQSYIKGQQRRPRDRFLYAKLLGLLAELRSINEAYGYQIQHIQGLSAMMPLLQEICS

`CCOc1cccc(-n2cc(C(=O)N3CCN(c4cc(C(=O)O)c5ccccc5c4)CC3)nc2-c2ccc(C)cc2)c1`: the concentration at half-maximal activity (AC50) in experiment [1] is 33 µM (active); in experiment [2], 41.4 µM (active); in experiment [3] it was 28.3 µM (active); in experiment [4] it was 26.1 µM (active); in [6], 3.92 µM (active); in experiment [9], 22.3 µM (active). For the same compound, the results for the AC50 in experiment [11] and in [12] were 151 µM (active) and 27.2 µM (active), respectively. Moreover, the result in experiment [5], in experiment [7], in [8], in experiment [10], in [13] and in [14] was inactive. Besides, the compound was called inactive in experiment [15] and in experiment [16].

Regarding `CC(C)=CCCC(C)CCO` (stereo unspecified), the outcome in [1], in [3], in experiment [4], in experiment [5], in experiment [6] and in [7] was inactive. Besides, the compound was classed as inactive in [8], in experiment [10], in [11] and in experiment [14]. In addition, the concentration at half-maximal activity (AC50) in [2] is 26.6 µM (active); in experiment [9] it was 167 µM (active).

In the case of `Cn1cnc([N+](=O)[O-])c1Sc1ncnc2nc[nH]c12`, the compound was called inactive in experiment [1], in [2], in [3], in [4], in experiment [5] and in experiment [6]. Besides, the compound was called inactive in experiment [7], in [8], in [9], in experiment [10], in experiment [11] and in [17]. Also, the outcome in experiment [13] and in experiment [16] was inactive.

Take `CC1=CC(=O)CC(C)(C)C1`: the compound was classed as inactive in experiment [1], in experiment [3], in experiment [4], in experiment [5], in [6] and in [7]. In addition, the compound was called inactive in [8], in experiment [9], in [10], in experiment [11], in experiment [12] and in experiment [14]. Also, the outcome in experiment [16] was inactive. The AC50 in experiment [2] was 50 µM (active).
